Source: PubChem BioAssay
The list is not random: actives were taken first. Their share in the collection is about 5.7%.
Nrf2 block: Nrf2 pathway inhibition; A549 ARE-Fluc reporter, luciferase luminescence, 18-24 h; Potency, µM (highest dose often 46 µM), usual class: inhibitors; 360,000 tested, 2.1% active; further: nearly all actives have a fitted effect of over 60% in size
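A549 ARE_Fluc cells (5000/well, 5% FBS OPTI-MEM) pre-incubated 2 h, then treated with compounds 18-24 h at 37C/5% CO2 in concentration-response. CellTiter-Fluor viability read first; BugLite luciferase luminescence after 15 min at room temperature gives Nrf2 activity.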
KB-V1 cytotox: kills drug-selected multidrug resistant KB-V1 cells; Potency, µM (highest dose often 46.1 µM), most hits filed as cytotoxic; AID 1347076; 400,000 tested, 3.4% active; KB-V1 MDR cells viability, CellTiter-Glo, 72 h; further: nearly all actives have a fitted effect of over 60% in size
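Compound-treated KB-V1 multidrug-resistant cells, 72 h, 37 degrees C; viability by CellTiter-Glo. Fitted qHTS curves give the values.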
PI4K2A inh: blocks human PI4K2A kinase activity; AID 1346378; activity change, negative = inhibition, % at 76.9 µM; purified PI4K2A, ADP-Glo luminescence, 1 h; stronger effect = lower value; 420,000 tested, 0.13% active; Q9BTU6; in the data active means activity change below about -50%; inconclusive means mostly about -30% to -49%
Target sequence (Q9BTU6 whole entry, looked up): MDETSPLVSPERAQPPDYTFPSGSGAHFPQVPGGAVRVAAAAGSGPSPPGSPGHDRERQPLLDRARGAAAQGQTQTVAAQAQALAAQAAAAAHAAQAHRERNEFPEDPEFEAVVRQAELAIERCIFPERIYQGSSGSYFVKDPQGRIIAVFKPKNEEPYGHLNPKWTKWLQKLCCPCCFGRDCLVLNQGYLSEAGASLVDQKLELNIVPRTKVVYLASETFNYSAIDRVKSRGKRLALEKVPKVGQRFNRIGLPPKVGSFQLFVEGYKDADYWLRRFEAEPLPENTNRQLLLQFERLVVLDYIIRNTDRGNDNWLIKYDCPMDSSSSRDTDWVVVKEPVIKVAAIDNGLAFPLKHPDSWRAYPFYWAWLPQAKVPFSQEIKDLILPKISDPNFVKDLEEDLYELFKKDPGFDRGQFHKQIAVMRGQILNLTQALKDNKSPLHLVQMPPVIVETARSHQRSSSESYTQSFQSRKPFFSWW
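In this quantitative HTS, ADP production by PI4K2A was quantified luminescently after 1 h at ambient temperature; 100 microM adenosine served as plate-quality control.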
A549 viability: kills or reduces viability of A549 cells in Nrf2 counter-screen | A549 ARE-Fluc cells, CellTiter-Fluor viability, 18-24 h | Potency, µM (series often up to 46 µM), most hits filed as inhibitors | 390,000 tested, 0.16% active | AID 504648
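A549 ARE_Fluc cells in 5% FBS OPTI-MEM were exposed to compounds in concentration-response for 18-24 h at 37 deg C. Viability was read by CellTiter-Fluor fluorescence (Ex 405/Em 525) after 30 min, before the luciferase read.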
KB-3-1 tox: kills parental KB-3-1 adenocarcinoma cells; KB-3-1 viability, CellTiter-Glo ATP luminescence, 72 h; 400,000 tested, 1.4% active; Potency, µM (top dose mostly 46.1 µM), most hits filed as cytotoxic; further: nearly all actives have a fitted effect of over 60% in size
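KB-3-1 cells, DMEM (no phenol red) + 10% FBS; compound by pin transfer, 72 h, 37 °C. Readout: CellTiter-Glo luminescence after 10 min. Data normalized, curve-fitted.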
Giardia kill: Giardia lamblia killing; AID 540267; activity change, % at 7.66 µM, hits read low; Giardia lamblia trophozoite viability; 340,000 tested, 0.15% active; in the data active means activity change below about -80%; inconclusive means between about -30% and that limit;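 further: parasites exposed to compound for two days anaerobically before the ATP read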
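Each well holds 100 Giardia trophozoites and compound. After two days (48 hrs) at 37 deg C in anaerobic conditions, ATP is quantified by luminescence.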
Numbers stand for hits; - = inactive; ? = inconclusive; . = no result given; ! = not confirmed by another sample; [ ] = remark or other dose. Unless noted, the call rests on the fitted dose curve; in most records, active means well fitted curve in the direction sought with a large enough effect; inconclusive means small, poorly fitted or top-dose-only effect, or another doubt; inactive means no such curve, though single readings can be large; an effect the other way counts as inactive or inconclusive.

SMILES	Nrf2 block	KB-V1 cytotox	PI4K2A inh	A549 viability	KB-3-1 tox	Giardia kill
CCCCN1CN2CCc3ccccc3C2CS1(=O)=O (stereo not drawn)	.	.	-	.	.	.
CCCCNC(=O)CCn1c(=O)c2ccccc2n(Cc2cccc(Cl)c2)c1=O	-	-	-	-	-	.
CCC(C)(C)C1CCC2(CC1)NC(=O)N(CC(=O)NCCc1ccc(OC)c(OC)c1)C2=O (stereo not drawn)	?	16µM	-	-	?	-
O=C1NC(=S)S/C1=C/c1ccc(N2CCOCC2)o1	-	-	-	21µM	-	-
CC(C)c1ccc(C(=O)C[N+]2(C)CCOCC2)cc1	.	-	.	.	-	.
CCn1c(=O)n(CC(=O)N2CCCC2)c(=O)c2ccccc21	.	.	-	.	.	.
Cc1nn(C)c2ncc(C(=O)c3cc(F)ccc3O)cc12	.	-	-	-	-	-
CCOc1ccc(C2=Nc3ccc(Br)cc3C(c3ccc(N4CCOCC4)cc3)=NN2)cc1	-	-	-	-	-	-
CCS(=O)(=O)N1CCN(S(=O)(=O)c2ccccc2[N+](=O)[O-])CC1	-	-	-	-	-	-
Cc1csc(NC(=O)c2cccc(S(=O)(=O)N3CCCCC3)c2)n1	-	-	-	-	-	-
COc1c(Br)cc([N+](=O)[O-])c(OC)c1C(=O)NC(=O)Nc1cc(Cl)cc(Cl)c1	-	6.5µM	-	-	?	-
COc1ccc(CCNC(=O)Cn2cc(S(=O)(=O)Cc3ccccc3F)c3ccccc32)cc1OC	-	-	-	-	-	.
CCC(C)Sc1cc(-c2nc3ccccn3c2NC2CCCCC2)ccc1OC (stereo not drawn)	?	11.6µM!	-	?	?	-
Cc1cccc(NC(=O)c2ccc(-c3nc(CSc4ccccc4)c(C)o3)cc2)c1C	13µM	-	-	-	-	.
COc1ccc(NC(=O)c2ccc(-c3nc(CSc4ccccc4)c(C)o3)cc2)cc1OC	?	-	-	-	-	.
COc1ccc(OCC(O)CNC(=O)c2ccc(Br)cc2)cc1 (stereo not drawn)	-	4.1µM	-	-	-	-
COc1ccc(-c2cc(-c3nnc(SCC(=O)N4CCOCC4)n3N)[nH]n2)cc1	.	.	-	.	.	.
COc1ccc(OC)c(NC(=O)c2[nH]c(C)c(C(C)=O)c2C)c1	-	16.4µM	-	-	-	-
CCNC(=S)NNC(=O)c1cc(-c2cccc(OC)c2)nc2ccccc12	-	-	-	-	-	-
COc1ccc(-c2cnnc(N/N=C/c3ccc(OC)c(OC)c3)n2)cc1	?	?	-	-	-	-
CCC(=O)/C=C1/Sc2ccccc2N1CC	.	-	-	-	-	-
COc1ccc(S(=O)(=O)NCCc2sc(C)nc2C)cc1	.	?	-	-	-	.
Cc1ccc(OCC(=O)Nc2cccc(C(=O)OCc3cc(=O)n4nc(C)sc4n3)c2)cc1	.	.	-	-	.	.
Cc1cc(C)c(C#N)c(N2CCOCC2)n1	.	?	-	-	-	-
CN(C)[C@@H]1C(=O)C(C(N)=O)=C(O)[C@@]2(O)C(=O)C3=C(O)c4c(O)cccc4C[C@H]3C[C@@H]12	.	.	-	.	.	.
SMILES	Nrf2 block	KB-V1 cytotox	PI4K2A inh	A549 viability	KB-3-1 tox	Giardia kill
Cc1ccc(-c2nnc(N3CCN(C(=O)CN4CCOCC4)CC3)c3ccccc23)cc1	-	13µM	-	-	-	-
Cc1c(C(=O)NCc2ccccc2Cl)sc2nc3n(c(=O)c12)CCCC3	-	-	-	-	-	.
NC(=NCCc1ccc(Cl)cc1)NS(=O)(=O)c1ccccc1	-	-	-	-	-	-
COc1cc(NC(=O)c2noc3c2CC(C(C)(C)C)CC3)cc(OC)c1OC (stereo not drawn)	-	16µM	-	-	-	.
CC[C@@]1(c2cccc(Cl)c2)C(=O)N(C(=O)OC(C)C)N1C(=O)OC(C)C	.	.	-	.	.	.
Cc1cc(C(=O)N2CCN(c3cccc(Cl)c3)CC2)c2c(C)nn(-c3ccccc3Cl)c2n1	18.4µM	-	-	-	-	.
COCC(=O)Nc1ccc(N2CCOCC2)c(S(=O)(=O)Nc2ccc(OC)cc2)c1	-	?	-	-	?	-
O=C(N/N=C/c1c(O)n(Cc2ccccc2)c(=O)c2ccccc12)c1cccnc1	-	?	-	-	18µM	-
O=C1C(NC(=O)N2c3ccccc3C=Cc3ccccc32)CCCCN1Cc1cccc(C(F)(F)F)c1 (stereo not drawn)	.	.	-	.	.	.
O=C(CSc1nnc(-c2ccncc2)n1Cc1ccco1)Nc1nc(-c2ccccc2)cs1	13µM	-	-	?	-	-
CO/N=C/c1ccc(N2CCN(C(=O)c3cccc(C(F)(F)F)c3)CC2)c([N+](=O)[O-])c1	?	10µM	-	?	?	-
CCSc1nnc(NC(=O)C(C)(C(F)(F)F)C(F)(F)F)s1	16.4µM	-	-	?	?	-
COc1ccc(NS(=O)(=O)c2ccc(Cl)c(NC(=O)c3cccnc3Cl)c2)cc1	-	21µM	-	-	-	-
Cc1nc(N2CCC(C)CC2)c2oc3ccccc3c2n1	?	20.6µM	-	-	?	-
COc1ccccc1N1CCN(c2nc(C)nc3c2oc2ccccc23)CC1	.	1.12µM	-	-	1.41µM	-
CCCCn1c(SCC(=O)c2ccccc2)nc2sc3c(c2c1=O)CCCC3	-	-	-	-	-	.
COc1ccccc1N=Nc1nc(-c2ccccc2)c(-c2ccccc2)[nH]1	18µM	-	-	?	?	-
Cc1cccc(NC(=O)CSc2nnc(-c3ccccc3C)o2)c1	-	?	-	-	-	-
COc1ccc(S(=O)(=O)Nc2cccc(N(C)S(C)(=O)=O)c2)cc1Br	18µM	15µM	-	-	-	-
COc1ccc(NC(=O)/C(Cl)=C(/Cl)S(=O)(=O)Cc2ccc(C)cc2)cn1	.	?	-	?	6.5µM	-
Nc1nc(CSC(=S)N2CCOCC2)nc(Nc2ccc(F)cc2)n1	?	16µM	-	-	-	-
O=C(c1cc(N2C(=O)C3C4CCC(C4)C3C2=O)ccc1Cl)N1CCN(c2ccccc2F)CC1 (stereo not drawn)	?	4.1µM	-	-	?	-
CCOc1ccc(NC(=O)c2ccc(Cn3nc(C)cc3C)o2)cc1	?	-	-	-	-	-
Cc1ccccc1OCC(=O)Nc1ccncc1	?	-	-	-	-	-
